{"source": "PubChem BioAssay", "data": [{"system": "Human papillomavirus type 1a protein E7 (residues 44-93)", "test": "small molecules binding HPV E7 44-93 – biochemical, small-molecule microarray, residues 44-93, 635 nm fluorescence, primary screen (AID 1108);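 further: E7 fragment applied at 1 µg/mL in TBST for 1 h at 4 C; score combines spot fluorescence with its signal to noise ratio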", "conditions": "fluorescence 635 nm, higher = more signal", "values": [{"smiles": "O=C1O[C@H](c2ccccc2)[C@H](c2ccccc2)N2[C@H]1[C@@H](C(=O)NC[C@H](O)c1ccccc1)[C@]1(C(=O)Nc3ccccc31)[C@H]2c1ccccc1OCCO", "composite z-score": 1.4}, {"smiles": "[N-]=[N+]=NCc1ccccc1[C@H]1OC(c2ccc(OCCCO)cc2)=N[C@@]1(Cc1ccccc1N=[N+]=[N-])C(=O)N1CCCCC1", "composite z-score": 1.46}, {"smiles": "O=[N+]([O-])c1ccc(C[n+]2ccc(-c3ccc(CO)cc3)cc2)o1", "composite z-score": 0.418}, {"smiles": "O=C1OCC=C[C@H]2OC34C=CCN(CCN5CCOCC5)C(=O)[C@H]3N(CCCCCO)C(=O)[C@@H]4[C@@H]12", "note": "(stereo not given in full)", "composite z-score": -1.19}, {"smiles": "Cc1ccccc1C(O)C1C=CC2C(=O)N(C)C(=O)C2N1Nc1ccc([N+](=O)[O-])cc1[N+](=O)[O-]", "note": "(stereo not given)", "composite z-score": 1.45}, {"smiles": "O=C1NC(=O)C2C1C=CC(C(O)CCc1ccccc1)N2Nc1ccccn1", "note": "(stereo not given)", "composite z-score": -0.574}, {"smiles": "O=C(O)[C@@]1(Cc2ccccc2)COC(c2ccc(OCCCO)cc2)=N1", "composite z-score": 0.0262}, {"smiles": "COC(=O)[C@@]1(Cc2ccccc2)[C@H]2c3cc(C(=O)N(C)C)n(Cc4ccccn4)c3C[C@H]2CN1C(=O)c1ccccc1", "composite z-score": -0.271}, {"smiles": "Cc1ccccc1C(O)C1C=CC2C(=O)N(Cc3ccccc3)C(=O)C2N1n1cnnc1", "note": "(stereo not given)", "composite z-score": 1.29}, {"smiles": "CCOc1cc(C(O)C2C=CC3C(=O)NC(=O)C3N2Nc2ccccn2)ccc1O", "note": "(stereo not given)", "composite z-score": -0.357}, {"smiles": "CCOC(=O)C[C@H]1[C@H](OC(=O)c2ccccc2-c2ccccc2)[C@@H](NC(=O)c2ccccc2)c2cc(OCCCO)ccc2N1C(=O)Cc1ccc(OC)cc1", "composite z-score": -0.12}, {"smiles": "COC(=O)C(CC#Cc1ccc2c(c1)[C@]1(C(=O)N2)[C@H](c2ccccc2OCCO)N2[C@H](c3ccccc3)[C@H](c3ccccc3)OC(=O)[C@H]2[C@@H]1C(=O)Nc1nc2ccccc2s1)C(=O)OC", "composite z-score": 1.41}, {"smiles": "C=CCC(OC(C)=O)[C@@H]1[C@@H](N(Cc2cccc3ccccc23)C(=O)c2ccc(C)cc2)c2cc(OCCCO)ccc2N1C(=O)c1ccc2ccccc2c1", "note": "(stereo not given in full)", "composite z-score": -0.44}, {"smiles": "O=C1NC(=O)C2C1C=CC(C(O)c1ccc3c(c1)OCO3)N2Nc1ccc(Cl)cc1Cl", "note": "(stereo not given)", "composite z-score": -0.85}, {"smiles": "CCC[C@@H]1C[C@@]1(CCC)[C@@H](NC(=O)c1ccco1)c1ccc(Cl)cc1", "composite z-score": -1.06}, {"smiles": "CC(C)NC(=O)[C@@]1(Cc2ccccc2I)c2ccccc2C(=O)N(Cc2ccccc2C(F)(F)F)[C@H]1c1ccc(CO)cc1", "composite z-score": -0.358}, {"smiles": "CCOC(=O)C[C@H]1[C@H](OC(=O)c2ccc(C(=O)c3ccccc3)cc2)[C@@H](NC(=O)C2CCCCC2)c2cc(OCCCO)ccc2N1C(=O)Cc1ccc(OC)cc1", "composite z-score": 0.773}, {"smiles": "COc1ccc([Si](C)(C)[C@@H]2[C@@H](CC(=O)N3Cc4ccccc4C[C@H]3CO)O[C@]3(C(=O)N(Cc4cccc(N5CCCCC5=O)c4)c4ccccc43)[C@H]2C)cc1", "composite z-score": 1.09}, {"smiles": "COCC(=C=CC[C@@H](O)c1ccccc1OCCO)C[C@@H](O)c1ccccn1", "composite z-score": 0.968}, {"smiles": "COCCCNC(=O)[C@]1(CCS(=O)(=O)c2ccccc2)N=C(c2ccc(OCCCO)cc2)O[C@@H]1c1ccccc1", "composite z-score": 1.11}, {"smiles": "COc1cccc(C[C@H]2C[C@@H](CO[Si](C(C)C)(C(C)C)C(C)C)N3C(=O)[C@]4(C(C)=O)O[C@]23[C@H]2C(=O)N(C)C(=O)[C@H]24)c1", "composite z-score": 1.01}, {"smiles": "CCCCC(=C=CC[C@H](O)c1cccc(OCCO)c1)C[C@H](O)COCc1ccccc1", "composite z-score": 0.49}, {"smiles": "CC(C)CNC(=O)[C@@]1(C)c2ccccc2C(=O)N(Cc2ccccc2)[C@H]1c1ccc(CO)cc1", "composite z-score": -0.205}, {"smiles": "O=C1N(Cc2ccccc2)c2ccccc2[C@H]2OC(c3ccc(OCCCO)cc3)=N[C@@]12CCS(=O)(=O)c1ccccc1", "composite z-score": 1.46}, {"smiles": "COc1ccc([Si](C)(C)[C@H]2[C@H](CCn3cc(CCO)nn3)O[C@@]3(C(=O)N(Cc4cccc(N5C(=O)c6cccc7cccc5c67)c4)c4ccccc43)[C@@H]2C)cc1", "composite z-score": 1.1}, {"smiles": "COCCOC(=O)N1C(=O)[C@@]2(c3cc(C#CCC(C(=O)OC)C(=O)OC)ccc31)[C@H](c1ccc(OCCO)cc1)N1[C@H](c3ccccc3)[C@H](c3ccccc3)OC(=O)[C@H]1[C@@H]2C(N)=O", "composite z-score": 1.35}, {"smiles": "[N-]=[N+]=NCc1ccccc1C[C@]1(C(=O)NCCN2CCOCC2)COC(c2ccc(OCCCO)cc2)=N1", "composite z-score": 1.44}, {"smiles": "O=C(NCc1ccccc1)[C@]1(Cc2ccccc2)N=C(c2ccc(OCCCO)cc2)O[C@@H]1c1ccccc1", "composite z-score": 1.4}, {"smiles": "CN(C)C(=O)[C@]1(Cc2ccccc2N=[N+]=[N-])N=C(c2ccc(OCCCO)cc2)O[C@@H]1c1ccccc1CN=[N+]=[N-]", "composite z-score": 1.42}, {"smiles": "C=C[C@@H](O)[C@H]1CC(c2ccccc2)=NO1", "composite z-score": -0.893}, {"smiles": "C=CC[C@]1(C(=O)N(C)C)N=C(c2ccc(OCCCO)cc2)O[C@H]1c1ccccc1", "composite z-score": 1.46}, {"smiles": "O=C(Nc1cc(Br)ccc1C(=O)NCc1cccc(O)c1)c1ccccc1", "composite z-score": 0.27}, {"smiles": "CC(C)N1C(=O)c2ccccc2[C@](C)(C(=O)O)[C@@H]1c1ccc(CO)cc1", "composite z-score": -0.113}, {"smiles": "COCC(=C=CC[C@@H](O)c1ccccc1OCCO)C[C@@H](O)COCc1ccccc1", "composite z-score": -0.0562}, {"smiles": "C=C(C)[C@@H]1CC=C(C(O)C2C=CC3C(=O)N(C4CCCCC4)C(=O)C3N2Nc2ccc(OC)cc2)CC1", "note": "(stereo not given in full)", "composite z-score": 1.39}]}]}
